{"source": "PubChem BioAssay AID624481", "about": "(The Scripps Research Institute Molecular Screening Center, 2012)", "note": "Active and inactive are the calls of the source. Rule as the data show it: active = inhibition above about 50%; inactive = the rest."}
{"molecular_target": "Prolyl endopeptidase-like (Mus musculus) (UniProt Q8C167)", "sequence (Q8C167 whole entry, looked up)": "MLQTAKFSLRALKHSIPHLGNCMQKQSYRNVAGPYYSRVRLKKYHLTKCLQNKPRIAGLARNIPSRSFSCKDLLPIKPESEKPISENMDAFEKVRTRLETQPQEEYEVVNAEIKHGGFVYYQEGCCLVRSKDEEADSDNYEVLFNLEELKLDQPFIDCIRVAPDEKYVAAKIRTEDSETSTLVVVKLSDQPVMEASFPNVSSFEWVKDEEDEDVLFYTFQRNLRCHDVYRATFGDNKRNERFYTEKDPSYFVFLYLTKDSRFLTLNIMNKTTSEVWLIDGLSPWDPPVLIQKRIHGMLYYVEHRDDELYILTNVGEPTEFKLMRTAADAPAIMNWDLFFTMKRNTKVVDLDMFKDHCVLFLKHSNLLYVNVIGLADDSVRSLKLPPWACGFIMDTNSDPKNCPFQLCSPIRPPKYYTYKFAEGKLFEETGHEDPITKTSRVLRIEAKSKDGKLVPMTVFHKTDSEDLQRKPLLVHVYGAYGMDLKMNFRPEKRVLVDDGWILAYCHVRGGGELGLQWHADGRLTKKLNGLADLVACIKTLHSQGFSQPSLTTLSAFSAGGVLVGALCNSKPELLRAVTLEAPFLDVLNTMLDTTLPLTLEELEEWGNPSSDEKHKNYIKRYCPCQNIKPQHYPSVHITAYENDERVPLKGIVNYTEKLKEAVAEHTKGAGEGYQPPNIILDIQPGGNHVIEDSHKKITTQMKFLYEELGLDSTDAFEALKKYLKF", "test": "purified PREPL inhibitors, PREPL inhibitor project, biochemical, gel-based competitive ABPP, fluorescence, HTS hits (AID 624481)", "details": "at 20 µM, active compounds read high"}
{"smiles": "CC(=O)N1CCN(c2ccc(NCc3ccc(-c4ccc(Br)cc4)o3)cc2)CC1", "inhibition": "-23% (inactive)"}
{"smiles": "Cc1noc(C)c1S(=O)(=O)N(C)C[C@H]1Oc2c(NC(=O)Nc3ccc(C(F)(F)F)cc3)cccc2C(=O)N([C@H](C)CO)C[C@@H]1C", "inhibition": "9% (inactive)"}
{"smiles": "C#CCOCCOCCOCCNc1nc(N2CCN(C(=O)CCCCCCCCCCNC(=O)[C@H](CCCCN)n3cc(C)nn3)CC2)nc(N2CCN(C(=O)CCCCCCCCCCNC(=O)[C@H](CCCN=C(N)N)n3cc(C[C@@H](C)CC)nn3)CC2)n1", "inhibition": "-58% (inactive)"}
{"smiles": "Cc1ccc(C2CC(c3cccc(Cl)c3)n3nc(N)nc3N2)cc1", "note": "(centres undefined)", "inhibition": "-71% (inactive)"}
{"smiles": "COc1ccc(-c2c(-c3ccccc3)c(C(=O)C(=O)NCCCN(C)C)n3ccc4cc(OC)c(OC)cc4c23)cc1OC", "inhibition": "-15% (inactive)"}
{"smiles": "Clc1cccc(-c2ccc(C3Nc4cccc5cccc(c45)N3)o2)c1", "inhibition": "100% (active)"}
{"smiles": "Cc1cc(NN=Cc2ccc(O)cc2)c2cccc(C)c2n1", "inhibition": "1% (inactive)"}
{"smiles": "Cc1cc(OCC(=O)Nc2ccc(N3CCN(C)CC3)cc2)ccc1Cl", "inhibition": "-14% (inactive)"}
{"smiles": "CN(C)c1ccc(NC(=O)c2cccc(C(=O)Nc3ccc(N(C)C)cc3)n2)cc1", "inhibition": "-170% (inactive)"}
{"smiles": "CCN1C(=O)/C(=C\\N2CCN(c3ccccc3)CC2)SC1=S", "inhibition": "-14% (inactive)"}
{"smiles": "COCCn1c(-c2ccc(Br)cc2)csc1=Nc1cccnc1", "inhibition": "43% (inactive)"}
{"smiles": "Cc1cc(N2CCN(C)CC2)nc2ccc(NC(=O)CCC(=O)N3CCN(c4ccc([N+](=O)[O-])cc4)CC3)cc12", "inhibition": "-92% (inactive)"}
{"smiles": "COc1ccc(CCNC(=O)c2cc3c(=O)n4ccccc4nc3n(CCCN3CCOCC3)c2=N)cc1", "inhibition": "-26% (inactive)"}
{"smiles": "C#CCOCCOCCOCCNc1nc(N2CCN(C(=O)CCCCCCCCCCNC(=O)Cn3cc(CCCCCN)nn3)CC2)nc(N2CCN(C(=O)CCCCCCCCCCNC(=O)[C@H](CO)n3cc(CCCCCN)nn3)CC2)n1", "inhibition": "-38% (inactive)"}
{"smiles": "CN(C)c1ccc(NC(=O)Cn2cc3c(n2)CCCC3)cc1", "inhibition": "-22% (inactive)"}
{"smiles": "COc1ccc(NCc2nc3ccccc3n2CCOc2ccc(C)cc2)cc1", "inhibition": "-75% (inactive)"}
{"smiles": "Cc1noc(C)c1S(=O)(=O)Nc1ccc2c(c1)C(=O)N([C@H](C)CO)C[C@H](C)[C@@H](CN(C)C(=O)Nc1ccc(C(F)(F)F)cc1)O2", "inhibition": "-1% (inactive)"}
{"smiles": "Cc1ccc(-c2csc(=Nc3cccnc3)n2CCCN2CCCC2=O)cc1C", "inhibition": "-149% (inactive)"}
{"smiles": "COc1ccc2cc1Oc1ccc(cc1)C[C@H]1c3cc(c(OC)cc3CCN1C)Oc1c(O)c(OC)cc3c1[C@H](C2)N(C)CC3", "inhibition": "0% (inactive)"}
{"smiles": "O=C(C1=C[C@@H](c2ccc(Br)cc2)C[C@@H](OCCCCO)O1)N1CCN(Cc2ccc3c(c2)OCO3)CC1", "inhibition": "-47% (inactive)"}
{"smiles": "CNCCC(Oc1ccc(C(F)(F)F)cc1)c1ccccc1", "note": "(centres undefined)", "inhibition": "-58% (inactive)"}
{"smiles": "Oc1c(CN2CCOCC2)cc(COCc2ccccc2)c2cccnc12", "inhibition": "-145% (inactive)"}
{"smiles": "Cn1c(NC(=O)C[n+]2cc(-c3ccc(Cl)c(Cl)c3)n3c2CCC3)cc(=O)n(C)c1=O", "inhibition": "-80% (inactive)"}
{"smiles": "Cc1c(C#N)c(N=CN(C)C)c(C(=O)c2ccc(Br)cc2)n1-c1ccc(Cl)cc1", "inhibition": "-59% (inactive)"}
